# HPGD block = blocks human HPGD enzyme activity; Potency, µM, without a hit: at the top dose activity change, negative = inhibition, most hits filed as inhibitors; hit rate 4.3% among 150,000; P15428; purified HPGD, NADH fluorescence kinetic, PGE2 substrate; active = well fitted inhibition curve with a large enough effect, not every such curve was filed as active; inconclusive = small, poorly fitted or top-dose-only effect, or another doubt; inactive = no such curve, though single readings can be large or run the other way; note: potency is the fitted concentration of half-maximal effect
# Target sequence (P15428 whole entry, looked up): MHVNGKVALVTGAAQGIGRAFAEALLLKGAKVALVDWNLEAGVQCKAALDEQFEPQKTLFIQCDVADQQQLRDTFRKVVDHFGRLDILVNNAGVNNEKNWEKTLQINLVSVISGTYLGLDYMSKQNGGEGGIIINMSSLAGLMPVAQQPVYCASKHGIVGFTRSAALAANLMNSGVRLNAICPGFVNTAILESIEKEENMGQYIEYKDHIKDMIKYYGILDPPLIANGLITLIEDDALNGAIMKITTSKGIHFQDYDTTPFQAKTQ
#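 NADH formation kinetics: reaction with 30 uM PGE2 and 1 mM NAD+ (final), 20 nM enzyme, Tris-HCl pH 8 with Tween 20, after 15 min compound preincubation at room temperature. Fluorescence change, last versus first of five reads.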
# ALDH1A1 block = inhibitors of human aldehyde dehydrogenase 1A1; P00352; Purified ALDH1A1, NADH fluorescence, propionaldehyde substrate; Potency, µM (top dose mostly 75.3 µM), for the others: at the highest dose activity, negative = inhibition, most hits filed as inhibitors; hit rate 7.3% among 220,000; AID 1030; active = well fitted inhibition curve with a large enough effect, not every such curve was filed as active; inconclusive = small, poorly fitted or top-dose-only effect, or another doubt; inactive = no such curve, though single readings can be large or run the other way;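 note: potency is the fitted concentration of half-maximal effect; plate controls were no enzyme wells and a reference inhibitor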
# PNC assembly inh = blocks assembly of the perinucleolar compartment; PC3M PTB-GFP, PNC prevalence imaging, 16 h; hits give low values; activity change (PNC), negative = inhibition, % at 10 µM; hit rate 3.1% among 140,000; AID 2417;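 active = readout at or below -70, meaning at least 70% loss of cells showing the perinucleolar compartment, a nuclear body marking cancer cells; inconclusive = readout between -30 and a set limit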;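 note: plate controls were DMSO wells for no effect and camptothecin positive control wells for full effect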
#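 Read-out is percentage of cells bearing a perinucleolar compartment, from automated 20x imaging of fixed, Hoechst-stained PC3M PTB-GFP cells. Cells were seeded 4 h, then exposed 16 h to compound (23 nl of library stock) in duplicate plates.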
# 12-hLO inh = 12-hLO (ALOX12) enzyme inhibition; P18054; purified 12-hLO, xylenol orange hydroperoxide absorbance; Potency, µM (top dose mostly 57.1 µM), for inactives: at the highest dose activity change, negative = inhibition, most hits filed as inhibitors; hit rate 0.12% among 150,000; AID 1452; note: potency is the fitted concentration of half-maximal effect; nearly all actives have a fitted effect of over 55% in size
#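 Lipoxygenase turnover measured by absorbance at 573 and 405 nm after Fe-XO development. Human 12hLO 150 nM, arachidonate 40 uM, pH 7.0 Hepes buffer with detergent; 15 min compound preincubation, 30 min reaction.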
# GLA inh pH 4.5 = inhibitors of human alpha-galactosidase A at pH 4.5. P06280. purified enzyme, 4-MU-alpha-Gal fluorescence, pH 4.5. activity change, negative = inhibition, % at 105 µM. 230,000 tested, under 10 active. AID 1467;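 note: 0% = full activity with enzyme and -100% = basal without enzyme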
# GLA spleen mod = inhibits or activates alpha-galactosidase in human spleen homogenate; hit rate 0.008% among 240,000; Potency, µM (titrated, usually from 80 µM), without a hit: at the highest dose activity change, negative = inhibition, usual class: inhibitors; human spleen homogenate, 4MU-alpha-Gal fluorescence, 40 min; AID 2107; P06280;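 note: potency is the fitted concentration of half-maximal effect; 0% = enzyme with vehicle and -100% = no enzyme basal signal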
# Target sequence (P06280 32-429 limits assumed): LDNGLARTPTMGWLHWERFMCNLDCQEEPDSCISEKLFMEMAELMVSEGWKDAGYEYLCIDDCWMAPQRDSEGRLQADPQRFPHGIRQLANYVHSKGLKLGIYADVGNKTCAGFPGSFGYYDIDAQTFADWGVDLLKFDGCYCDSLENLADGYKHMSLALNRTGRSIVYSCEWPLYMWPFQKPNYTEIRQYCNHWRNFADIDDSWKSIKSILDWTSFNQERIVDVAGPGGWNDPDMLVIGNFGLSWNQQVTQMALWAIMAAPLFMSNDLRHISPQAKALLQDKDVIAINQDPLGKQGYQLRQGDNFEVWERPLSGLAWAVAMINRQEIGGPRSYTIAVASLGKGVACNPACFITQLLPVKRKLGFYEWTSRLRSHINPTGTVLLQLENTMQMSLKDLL
#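 Spleen homogenate 1 ug + cpd (titration) + 4-MU-alpha-D-galactopyranoside 1 mM; 37C 40 min; 50 mM citrate/phosphate pH 5.0, 0.01% Tween-20; stop pH 10; fluorescence 365/440; AC50 via Hill.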
# The depositor's hits bear a star; ? = inconclusive; / = no result shown; [ ] = remark or other dose. Compounds with a hit are over-represented: about 10% of the library has one in this group of screens. Unless noted, calls come from the whole dose curve; as a rule, active = well fitted curve in the direction sought with a large enough effect; inconclusive = small, poorly fitted or top-dose-only effect, or another doubt; inactive = no such curve, though single readings can be large; an effect the other way counts as inactive or inconclusive. Unless noted, % is set by controls: 0 for no effect and ±100 for the full control effect.
SMILES,HPGD block,ALDH1A1 block,PNC assembly inh,12-hLO inh,GLA inh pH 4.5,GLA spleen mod
CC(C)(CCc1nc2ccccc2[nH]1)C(=O)O,-13.0%,1.7%[13.5 µM],/,0.8%[11.4 µM],/,/
C=CCNC(=O)c1c(Cl)cccc1Cl,?,?,-3.6,-1.4%,-1.0,-3.1%
Cc1nn(-c2ccccc2)c2ncc(C(=O)c3cc(Cl)ccc3O)cc12,15.8µM*,-3.6%,-27.6,-1.1%,-4.3,-8.5%
O=C(Nc1nncs1)c1ccc(S(=O)(=O)c2ccccc2)cc1,-12.2%,2.0%,-116.6*,2.2%,1.2,9.2%
CCOC(=O)C1CCN(C(=O)COc2ccc(Cl)cc2C)CC1,-8.5%,?,-86.8*,-10.8%,3.7,10.7%
Cc1cc(C(=O)COC(=O)c2ccc(O)cc2)c(C)n1Cc1ccco1,-20.1%,7.94µM*,26.8,0.5%,?,6.2%
Cc1ccc2c(c1)C(=O)C(=O)N2CCCOc1ccccc1C,/,-3.4%,/,/,-3.0,1.9%
CCOC(=O)c1c(CN2CCOCC2)n(-c2ccccc2)c2cc(Br)c(O)cc12,-7.3%,4.1%,39.3,1.7%,5.4,-13.0%
COc1ccc(OC)c(-n2nnnc2SCC(=O)NCc2ccc3c(c2)OCO3)c1,-8.6%,12.6µM*,15.3,-2.1%,3.7,13.0%
Cc1cccc(NC(=O)CSc2ccc(-c3ccccn3)nn2)c1C,/,2.0%,/,/,0.6,-0.3%
Cc1ccc(S(=O)(=O)/N=C(\Nc2cccc(C)c2)Nc2nc(C)cc(C)n2)cc1,-14.1%,0.398µM*,-6.8,2.7%,1.3,5.4%
O=C(Oc1ccc2ccccc2c1Cl)N1CCCC1,-9.0%,-8.0%,-88.5*,-4.7%,-6.3,2.8%
CCOc1ncccc1C(=O)OCC(=O)Nc1ccc(C(N)=O)cc1,/,/,/,/,1.3,-0.6%
O=C1C(c2ccccc2)SC(=Nc2ccccc2)N1S(=O)(=O)c1ccccc1 (centres undefined),14.1µM*,3.16µM*,-26.5,12.0%,-4.6,-9.8%
CC(=O)Nc1cccc(NC(=O)c2sc3ncn(CC(=O)N4CCCCC4)c(=O)c3c2C)c1,-26.6%,0.891µM*,-25.6,10.6%,-6.1,-3.8%
CC1CCN(C(=O)c2ccc3c(c2)OCCO3)CC1,0.398µM*,-4.2%,?,-0.6%,1.5,-12.4%
CC(C)Cc1nc2ccc(N)cc2[nH]1,/,4.6%,/,/,-5.8,-1.5%
O=c1cc(CSc2nc3ccccc3[nH]2)c2ccccc2[nH]1,7.94µM*,-4.6%,?,-1.2%,-9.8,9.7%
COCCNC(=O)C1=C(N)C(C(=O)Nc2ccc(C)c(S(=O)(=O)N3CCCCC3)c2)SC1=Nc1ccc(C)cc1C (centres undefined),?,0.794µM*,0.4,0.4%,-10.3,1.0%
O=C(C1=C[C@@H](C2CCCCC2)C[C@@H](OCCCCO)O1)N1CCOCC1,/,?,/,/,6.8,15.8%
CN(C(=O)c1ccccc1)c1ccc(OCC(=O)NC2CCS(=O)(=O)C2)cc1 (centres undefined),-14.8%,14.1µM*,-12.8,-2.2%,-17.7,10.4%
COc1ccc(N(CC(=O)NCCSC2CCCCC2)S(C)(=O)=O)c(OC)c1,22.4µM*,14.1µM*,?,-5.3%,-3.7,-4.3%
O=C(CSc1nc(-c2cccs2)cc(C(F)(F)F)n1)Nc1cc(OCC(F)(F)F)cc([N+](=O)[O-])c1,-0.1%,2.5%,-89.9*,-3.3%,-3.5,-5.1%
Cc1ccccc1N=C1NC(=O)/C(=C/c2cccn2-c2cccc(C(=O)O)c2)S1,/,-0.9%,/,/,-3.7,5.0%
Cn1nnc(NC(=S)NC(=O)c2ccco2)n1,?,3.55µM*,34.8,-5.1%,-0.3,0.6%
SMILES,HPGD block,ALDH1A1 block,PNC assembly inh,12-hLO inh,GLA inh pH 4.5,GLA spleen mod
CC1=CC2=NC(=O)/C(=C\c3ccc(-c4cccc(Cl)c4)o3)C(=N)N2O1,-4.4%,?,-24.9,0.1%,0.0,5.3%
Cc1cccc(NC(=O)Cc2coc3ccc4ccccc4c23)n1,15.8µM*,-3.7%,11.0,-6.7%,-8.0,-6.4%
COc1ccccc1NS(=O)(=O)c1cc(Cl)ccc1OC,-15.5%,6.7%,-113.7*,-2.8%,-8.2,-4.1%
CC1=Nn2c(nc(-c3ccccc3)c2-c2ccccc2)N(CC(N)=O)C(=O)C1,-9.1%,17.1%,?,0.1%,4.1,-1.3%
c1cc2c(cc1C1=NNC(=NC3CC3)SC1)OCCO2,/,10µM*,/,/,?,1.0%
CC(C)CN1CC2(CCN(C(=O)c3ccco3)CC2)C1,-11.8%,11.9%,/,3.2%,/,-13.3%
COCC(C)NC(=O)c1ccc(N(C)C)cc1 (centres undefined),22.4µM*,8.91µM*,-3.8,1.2%,-1.4,1.2%
Cc1cc(N2CCCCC2)nc(N2CCCCC2)n1,/,1.6%,/,/,3.6,3.1%
O=C(c1ccccc1)c1cc(Cl)ccc1N1C(=O)C=CC1=O,/,10µM*,/,/,5.1,-3.0%
CNC(=O)CSc1nnc(-c2ccccc2)n1C,/,0.2%,/,/,-10.8,2.6%
COc1cccc(C2/C(=C(\O)c3ccc4c(c3)OCO4)C(=O)C(=O)N2CCN(C)C)c1OC (centres undefined),-28.1%,22.4µM*,-15.5,-10.4%,-7.7,15.4%
Cc1cc(C(=O)N/N=C/c2ccc(N(C)C)cc2)c2ccccc2n1,/,35.5µM*,/,/,-5.3,-6.8%
COC(=O)CSc1ccc(S(=O)(=O)N2CCC(C)CC2)cc1[N+](=O)[O-],-7.2%,6.2%,-109.3*,-1.2%,-4.2,2.0%
COc1cc(OC)c(C(=O)COc2ncnc3ccccc23)c(OC)c1,-2.1%,15.8µM*,?,-0.3%,1.2,-4.2%
Cc1ccc(SCC(=O)NCCN2C(=O)CSC2=O)cc1C,-10.0%,1.2%,-1.9,-2.6%,0.1,-1.1%
C[N+]1(CCCC[N+]2(C)CCCCCCC2)CCCCCCC1,0.1%,8.3%[13.5 µM],/,2.4%[11.4 µM],/,/
OC[C@H]1O[C@@H](O[C@@H]2[C@@H](CO)O[C@](O)(CO)[C@H]2O)[C@H](O)[C@@H](O)[C@H]1O,-0.2%,8.0%,/,-1.8%,4.1,-0.3%
COC(=O)C1=C(C(=O)OC)[C@@H]2N(Cc3ccccc3)c3ccccc3[C@@]23C[C@@H](C(=O)OC)N(S(=O)(=O)c2ccc(OC)cc2)C3=N1,2.4%,2.1%[13.5 µM],/,-1.6%[11.4 µM],-10.4,3.0%[17.5 µM]
Cc1ccc(C(=O)CNc2ccc(C)c(Cl)c2)cc1,-29.7%,10µM*,40.3,4.6%,1.7,-2.0%
O=C(c1cn(-c2ccccc2)nc1-c1ccc(F)cc1)N1CCOCC1,-10.1%,?,-9.5,2.1%,0.7,19.2%
N#CCCn1c(=O)n(CCC#N)c2ccccc21,/,5.2%,/,/,9.9,-3.4%

# Screens as filed in PubChem BioAssay.
